Hit rate of the full screen: of about 2,400 compounds, about 750 (31%) were called active.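 How the source made its calls: active means median signal gain over dofetilide-blocked control wells reaching their mean plus 3 SD, so readout 1 at least 0; inactive means the rest.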 This is one part of the list.
target: Voltage-gated inwardly rectifying potassium channel KCNH2 (Homo sapiens) (UniProt Q12809); test: hERG protection against dofetilide inhibition, confirmation, cell-based, thallium flux, duplicate retest, dofetilide IC70 (AID 1835); conditions: hERG cell line, FluxOR thallium flux, dofetilide-blocked; at 10 µM; stronger effect = higher value
Sequence (Q12809 whole entry, looked up): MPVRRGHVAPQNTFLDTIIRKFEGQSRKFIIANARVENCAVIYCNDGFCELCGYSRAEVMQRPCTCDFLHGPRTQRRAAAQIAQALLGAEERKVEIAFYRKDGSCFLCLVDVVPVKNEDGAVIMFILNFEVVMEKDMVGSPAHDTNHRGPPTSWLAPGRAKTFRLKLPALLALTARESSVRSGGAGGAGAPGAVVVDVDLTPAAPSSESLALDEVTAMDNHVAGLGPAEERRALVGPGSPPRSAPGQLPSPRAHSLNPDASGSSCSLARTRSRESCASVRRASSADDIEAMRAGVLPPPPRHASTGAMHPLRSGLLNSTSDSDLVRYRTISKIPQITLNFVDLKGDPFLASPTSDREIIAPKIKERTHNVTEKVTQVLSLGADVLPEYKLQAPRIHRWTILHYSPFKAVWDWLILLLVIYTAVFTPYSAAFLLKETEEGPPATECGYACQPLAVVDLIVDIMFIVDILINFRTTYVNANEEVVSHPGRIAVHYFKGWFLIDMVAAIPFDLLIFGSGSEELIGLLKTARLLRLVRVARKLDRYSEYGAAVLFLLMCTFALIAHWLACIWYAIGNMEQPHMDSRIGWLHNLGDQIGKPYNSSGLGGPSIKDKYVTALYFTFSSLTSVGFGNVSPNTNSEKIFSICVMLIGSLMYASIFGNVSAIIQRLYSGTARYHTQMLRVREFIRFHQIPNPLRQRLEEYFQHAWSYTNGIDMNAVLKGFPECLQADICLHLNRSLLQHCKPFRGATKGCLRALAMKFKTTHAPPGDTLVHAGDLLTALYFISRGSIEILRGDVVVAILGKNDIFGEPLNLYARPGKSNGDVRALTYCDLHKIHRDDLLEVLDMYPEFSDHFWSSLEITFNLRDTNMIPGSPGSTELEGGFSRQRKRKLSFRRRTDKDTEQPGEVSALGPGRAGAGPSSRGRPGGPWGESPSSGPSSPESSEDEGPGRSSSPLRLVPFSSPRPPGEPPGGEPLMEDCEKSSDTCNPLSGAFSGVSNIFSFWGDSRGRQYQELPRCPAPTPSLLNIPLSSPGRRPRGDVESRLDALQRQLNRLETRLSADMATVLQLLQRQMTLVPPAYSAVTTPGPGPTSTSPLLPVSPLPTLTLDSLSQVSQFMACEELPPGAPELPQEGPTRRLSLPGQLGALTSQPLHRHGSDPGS

Structure (SMILES) | activity increase over dofetilide control, less the hit threshold
COCCCNC(=O)CC(NS(=O)(=O)c1ccc(F)cc1)c1ccc(OC)cc1 (stereo unspecified) | -1% (inactive)
COc1ccc(-c2csc(NC(=S)NC(=O)c3ccco3)n2)cc1 | 11% (active)
O=C(NC(=S)N1CCCc2ccccc21)c1ccc(Br)cc1 | 32% (active)
CCOC(=O)c1[nH]cnc1C(=O)Nc1ccc([N+](=O)[O-])cc1 | -13% (inactive)
O=C(COc1ccc2c3c(c(=O)oc2c1)CCC3)NCC1CCC(C(=O)O)CC1 (stereo unspecified) | -7% (inactive)
Cc1ccc(Cn2nnc3c(=O)n(CC(=O)N4CCCc5ccccc54)cnc32)cc1 | 2% (active)
CC(C)Oc1cccc(C(=O)N2CCCC2)c1 | -4% (inactive)
O=C(NC(=S)N1CCN(c2ccc(F)cc2)CC1)c1cccs1 | 25% (active)
CCC(C)(C(=O)NC1CCCC1)N(C(=O)c1ccccn1)c1ccccc1 (stereo unspecified) | -17% (inactive)
O=C(NCc1cccc(Cl)c1)c1ccncc1 | -10% (inactive)
CCN(Cc1ccccc1)C(=S)NC(=O)c1ccccc1Br | 47% (active)
CCCCc1c(O)nc(SCC(=O)N2CCOCC2)[nH]c1=O | -10% (inactive)
CCOC(=O)c1c(C=O)c(C)n(Cc2ccccc2)c1C | -5% (inactive)
C=CCN(CC=C)C(=S)NC(=O)c1ccc(OC)cc1 | 23% (active)
Cc1ccc(C(C)C)cc1OCCn1cncn1 | -24% (inactive)
O=C1CN(C(=O)COc2ccccc2F)c2ccccc2N1 | -17% (inactive)
Cc1ccccc1NC(=O)CN1C(=O)S/C(=C\c2ccc(-c3cc(C(=O)O)ccc3C)o2)C1=O | -3% (inactive)
O=c1c2ccccc2[nH]c(=S)n1CCC1=CCCCC1 | 11% (active)
COc1ccccc1C(=O)NCc1ccc2c(c1)OCO2 | -10% (inactive)
O=C(NC(=S)NCc1ccc(-c2nc3ccccc3s2)cc1)c1ccco1 | -2% (inactive)
O=C(O)CCCN1C(=O)C2C3c4ccccc4C(c4ccccc43)[C@@H]2C1=O (stereo partly specified) | -15% (inactive)
Cc1ccc(NC(=O)c2ccc(NC3=NC4CS(=O)(=O)CC4S3)cc2)cc1 (stereo unspecified) | -14% (inactive)

Structure (SMILES) | activity increase over dofetilide control, less the hit threshold
CC(C)(C)NC(=O)C(=O)NNC(=O)c1cccc(Br)c1 | 35% (active)
COC(=O)CSc1nc(N2CCCCC2)c2c(c1C#N)CCCC2 | 5% (active)
Cc1ccccc1Cn1nc(C)c(NC(=O)c2ccccc2)c1C | 25% (active)
COc1ccc(NC(=O)c2onc(C)c2Cl)cc1 | -10% (inactive)
O=c1c2ccc(Cl)cc2nc(-c2ccc([N+](=O)[O-])cc2)n1O | 16% (active)
CCN1CCN(C(=O)c2ccc(Cn3c(=O)[nH]c4cc(OC)c(OC)cc4c3=O)cc2)CC1 | -17% (inactive)
CCc1ccc2[nH]c(=O)c(-c3ccccc3)c(O)c2c1 | -20% (inactive)
CC(=O)Nc1ccccc1C(=O)C(=O)Nc1ccc(Cl)cc1 | -3% (inactive)
Cc1ccccc1OCC(=O)NNC(=O)c1ccc2c(=O)n3c(nc2c1)CCC3 | -21% (inactive)
Cc1cc(=S)nc(-c2ccccn2)[nH]1 | -7% (inactive)
COC(=O)c1ccc(/C=C/c2ccc3cccc(OC)c3n2)cc1 | -7% (inactive)
CN(NC1OC(=O)c2ccccc21)c1ccccc1[N+](=O)[O-] (stereo unspecified) | -4% (inactive)
Cc1cc(C)c2nc(NC(=O)CN3C(=O)NC4(CCCC4)C3=O)sc2c1 | -10% (inactive)
COc1ccc(N(C(=O)c2ccco2)S(=O)(=O)c2cccs2)cc1 | -6% (inactive)
Cn1cc([N+](=O)[O-])c(C(=O)N/N=C\c2c[nH]c3ccccc23)n1 | -7% (inactive)
O=C(CCC(=O)N1CCN(S(=O)(=O)c2ccccc2)CC1)c1cccs1 | -14% (inactive)
CCc1ccc(/C=C/C(=O)c2cc(Br)ccc(=O)c2O)cc1 | 13% (active)
CCOC(=O)N1CCN(C(=O)c2ccc(CN(c3ccc(C)c(C)c3)S(C)(=O)=O)cc2)CC1 | 8% (active)
Cc1ccc(Nc2cc(C)nn2-c2nc(C)cc(=O)[nH]2)cc1 | 40% (active)
Cc1ccccc1Cc1c(C)nc2c(C(=O)NCc3ccc4c(c3)OCO4)cnn2c1C | -11% (inactive)
Cc1ccc(S(=O)(=O)N2CCOCC2)cc1NC(=O)CSc1nc2ccccc2c(=O)n1Cc1ccccc1 | -5% (inactive)
Cc1cccc(-n2cc(-c3ccccc3)[nH]c2=S)c1 | -6% (inactive)

Structure (SMILES) | activity increase over dofetilide control, less the hit threshold
C=CCn1c(=S)[nH]c2scc(-c3ccc(C)o3)c2c1=O | 72% (active)
Cc1ccc(NC(=S)N2CCN(c3ccccc3F)CC2)c(C)c1 | -8% (inactive)
CCc1nnc(NC(=O)c2cccc(C(=O)Nc3nnc(CC)s3)n2)s1 | -10% (inactive)
CCOC(=O)c1sc2ncnc(NCC(c3cccs3)N(C)C)c2c1C (stereo unspecified) | 40% (active)
O=C(COc1ccccc1[N+](=O)[O-])Nc1cc(Cl)ccc1C(=O)O | -10% (inactive)
Cc1ccc(F)cc1CNC(=O)C1CCC(=O)N(C2CC2)C1 (stereo unspecified) | -7% (inactive)
Cc1ccc(-c2n[nH]c(=S)nc2-c2ccc(C)cc2)cc1 | 13% (active)
O=[N+]([O-])c1cc(S(=O)(=O)/N=C(/c2ccccc2)N2CCOCC2)ccc1Cl | -16% (inactive)
Cc1cc(C=O)c2c(c1)C=CC1(Oc3ccccc3C(=O)N1C)O2 (stereo unspecified) | -29% (inactive)
COc1ccc(-c2nc(=S)c3ccc4ccccc4c3[nH]2)cc1 | 76% (active)
O=C(NC(=S)N(CCc1ccccc1)CCc1ccccc1)c1ccco1 | 53% (active)
O=C(NC(=S)Nc1ccccc1N1CCCC1)c1ccc(-c2cccc([N+](=O)[O-])c2)o1 | -6% (inactive)
CCc1cc2cc(C)cc(C)c2[nH]c1=S | 14% (active)
Cc1onc(-c2ccccc2)c1C(=O)NC(=S)Nc1sc2c(c1C#N)CCCC2 | -3% (inactive)
CCCNS(=O)(=O)c1ccc(OCC(=O)Nc2ccc3c(c2)OCCO3)cc1 | -10% (inactive)
O=C(NC1CCCC1)c1ccc(Br)o1 | -5% (inactive)
COc1ccc(CCNC(=O)c2ccc3c(c2)OCO3)cc1 | -16% (inactive)
COc1cc(OC)cc(C(=O)NC(=S)Nc2ccc(NC(=O)c3ccco3)cc2)c1 | -15% (inactive)
O=C(COC(=O)/C=C/c1ccc2c(c1)OCO2)NC1CC1 | -20% (inactive)
C=CCN(CC=C)C(=S)NC(=O)c1ccc(C)c(Br)c1 | 100% (active)
CCCSC(=S)c1c(C)[nH]n(-c2ccccc2)c1=O | 0% (inactive)
CCOc1ccc(NC(=O)c2ccc(NC(=O)CSc3nc4ccccc4c(=O)[nH]3)cc2)cc1 | -17% (inactive)

Structure (SMILES) | activity increase over dofetilide control, less the hit threshold
COc1ccc(/C=N/NC(=O)C(=O)N2CCCC2)cc1 | -4% (inactive)
O=C(Nc1ccc2[nH]c(=S)sc2c1)Nc1ccccc1F | -16% (inactive)
CCCCNC(=S)N/N=C/C1=CCC2CC1C2(C)C (stereo unspecified) | -22% (inactive)
CCCN(CC1CC1)C(=S)Nc1ccccc1F | -7% (inactive)
CC(C)CN(C(=O)COC(=O)CNC(=O)c1ccccc1F)c1c(N)n(Cc2ccccc2)c(=O)[nH]c1=O | -11% (inactive)
CC(=O)CSc1ncnc2sc3c(c12)CCC(C)C3 (stereo unspecified) | 72% (active)
CCCCCCc1c(O)nc(SCC(=O)O)[nH]c1=O | -16% (inactive)
O=C(COC(=O)c1ccc(Br)o1)NC1CCCCC1 | -6% (inactive)
N=C1S/C(=C\c2ccc(-c3cccc(Cl)c3)o2)C(=O)N1c1nccs1 | 50% (active)
C/C(=N\NC(=S)Nc1c(C)cccc1C)c1cc2ccccc2o1 | -5% (inactive)
CCCCOC(=S)NC(=O)c1sc2ccccc2c1Cl | 86% (active)
CN(CCc1ccccn1)C(=O)CCC1CCCN(C(=O)c2ccsc2)C1 (stereo unspecified) | -5% (inactive)
N#Cc1ccccc1OCCN1C(=O)c2ccccc2C1=O | -4% (inactive)
COc1ccc(NS(=O)(=O)c2ccc3ccccc3c2)c2ncccc12 | -20% (inactive)
C/C(=N/NC(=O)c1sc(NS(=O)(=O)c2ccccc2)nc1C)c1sc(N)nc1C | -15% (inactive)
COc1ccc(S(=O)(=O)n2nc(C)c(S(=O)(=O)N3CCOCC3)c2C)cc1OC | -10% (inactive)
O=C(NC(=S)Nc1cccnc1)c1cc2ccccc2o1 | 21% (active)
CC/C(=N\NC(=O)c1nnn(-c2nonc2N)c1-c1cccs1)c1ccccc1 | -4% (inactive)
CCCNC(=O)CN1C(=O)NC(Cc2c[nH]c3ccccc23)C1=O (stereo unspecified) | -22% (inactive)
Oc1ccc(/C=N/Nc2nccnc2Cl)c(O)c1 | 8% (active)
C=C(C)C1CC=C(C)/C(=N/NC(=O)CCC(=O)Nc2ccccc2Cl)C1 (stereo unspecified) | -17% (inactive)
CN(Cc1cnn(C)c1)C(=O)C1CCC(=O)N(Cc2cccc(C(F)(F)F)c2)C1 (stereo unspecified) | -10% (inactive)

Structure (SMILES) | activity increase over dofetilide control, less the hit threshold
CCOc1ccc(N=Nc2ccc(O)c3ncccc23)cc1 | 0% (inactive)
CCOC(=O)NC(=S)Nc1ccc(C(C)(C)C)cc1 | 3% (active)
CC(=O)c1cc(N2CCC(C(=O)O)CC2)ccc1[N+](=O)[O-] | -22% (inactive)
COc1ccc(C(=O)CC(=O)C(=O)Nc2ccccc2)cc1 | 5% (active)
S=c1[nH]nc(-c2cccs2)n1/N=C/c1c(Cl)cccc1Cl | 4% (active)
Cc1ccsc1/C=N/NC(=O)CNC(=O)c1ccccc1 | -2% (inactive)
COc1ccc(/C=C2\SC(=N)N(c3nccs3)C2=O)cc1OC | 30% (active)
O=C(NCc1ccccc1)C(=O)Nc1nc(C23CC4CC(CC(C4)C2)C3)cs1 | 18% (active)
CC(C)(C)C1(O)CC(C(F)(F)F)=NN1C(=O)Cc1ccc([N+](=O)[O-])cc1 (stereo unspecified) | -19% (inactive)
CC(C)c1nc2sc3c(=S)nc[nH]c3c2c2c1CCC2 | 52% (active)
CC1Cc2ccccc2N1C(=S)NC(=O)C1(C)CC1(Cl)Cl (stereo unspecified) | 42% (active)
Cc1ccc(/C=C/C(=O)c2ccccc(=O)c2O)c(C)c1 | 22% (active)
CCOC(=O)c1ccc(Oc2cc(C)nc(SC)n2)cc1 | 10% (active)
COc1ccccc1C(=O)Nc1ccnn1C1CCN(C(=O)c2ccoc2C)CC1 | -7% (inactive)
CC(=O)N1c2ccc(N=Cc3cc(Br)cc(Br)c3O)cc2CC1C (stereo unspecified) | -5% (inactive)
OCCN1CCN(c2ncnc3c2sc2nc(N4CCOCC4)c4c(c23)CCC4)CC1 | -27% (inactive)
COc1ccc(-c2nc(=S)c3c([nH]2)Oc2ccc(C)cc2C3)cc1O | -22% (inactive)
Cc1ccccc1NC(=O)CC1S/C(=N/c2nccs2)N(C)C1=O (stereo unspecified) | 0% (inactive)

Source: PubChem BioAssay AID1835 (Johns Hopkins Ion Channel Center, 2009)
